# Calls of active or inactive are those of the source. Rule for the calls: active = hit-call score of the fitted dose curve at least 0.9, where 1 is the maximum; inconclusive = response in the unintended direction; inactive = score below 0.9.
# Target: Estrogen receptor (Homo sapiens) (UniProt P03372)
# Assay: OT_ERa_GFPERaERE_0120: Odyssey Thera (OT) 2-hour HeLa Transcription Induction Assay for Estrogen Receptor (AID 2283382)
# Method: OT_ERa_GFPERaERE_0120 is a cell-based, single-readout assay that uses HeLa, a human cervix cell line, with measurements taken at 2 hours after chemical dosing in a 384-well plate.OT_ERa_GFPERaERE_0120 is one of one assay component(s) measured or calculated from the OT_ERa_GFPERaERE_0120 assay. It is designed to make measurements of fluorescent protein induction, a form of inducible reporter, as detected with optical microscopy: fluorescence microscopy signals by Microscopy technology.Data from the assay component OT_ERa_GFPERaERE_0120 was analyzed into 1 assay endpoint. This assay endpoint, OT_ERa_EREGFP_0120, was analyzed in the positive analysis fitting direction relative to DMSO as the negative control and baseline of activity. Using a type of inducible reporter, measures of receptor for gain-of-signal activity can be used to understand the reporter gene at the pathway-level as they relate to the gene ESR1. Furthermore, this assay endpoint can be referred to as a primary readout, because the performed assay has only produced 1 assay endpoint. To generalize the intended target to other relatable targets, this assay endpoint is annotated to the nuclear receptor intended target family, where the subfamily is steroidal.
# All assay endpoints are quantified using high content image analysis algorithms.
# Sequence of Estrogen receptor (Homo sapiens) (P03372 whole entry, looked up): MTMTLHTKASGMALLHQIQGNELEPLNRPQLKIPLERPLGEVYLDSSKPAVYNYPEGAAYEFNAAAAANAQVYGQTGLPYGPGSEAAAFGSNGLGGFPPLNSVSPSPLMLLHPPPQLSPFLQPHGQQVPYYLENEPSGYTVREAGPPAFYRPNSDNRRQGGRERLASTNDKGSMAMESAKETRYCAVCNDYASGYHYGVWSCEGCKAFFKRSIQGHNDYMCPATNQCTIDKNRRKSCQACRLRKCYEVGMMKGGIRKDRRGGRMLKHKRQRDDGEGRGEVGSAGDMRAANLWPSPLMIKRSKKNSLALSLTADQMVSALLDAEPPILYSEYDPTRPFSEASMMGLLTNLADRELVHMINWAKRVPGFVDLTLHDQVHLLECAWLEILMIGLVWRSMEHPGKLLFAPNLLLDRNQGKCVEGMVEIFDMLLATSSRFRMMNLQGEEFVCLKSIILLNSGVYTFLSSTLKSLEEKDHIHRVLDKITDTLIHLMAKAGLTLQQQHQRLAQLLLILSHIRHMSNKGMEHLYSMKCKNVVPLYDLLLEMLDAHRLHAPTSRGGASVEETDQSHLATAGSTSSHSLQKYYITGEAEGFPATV
row,SMILES,outcome
1,N#Cc1c[nH]cc1-c1cccc2c1OC(F)(F)O2,inactive
2,COP(=S)(OC)SCn1nnc2ccccc2c1=O,inactive
3,OC(c1ccc(Cl)cc1)(c1ccc(Cl)cc1)C(Cl)(Cl)Cl,inactive
4,Clc1nc(Cl)nc(Nc2ccccc2Cl)n1,inactive
5,O=C(Nc1ccccc1-c1ccc(Cl)cc1)c1cccnc1Cl,inactive
6,Cc1nc(N(C)C)nc(OC(=O)N(C)C)c1C,inactive
7,CCOc1nc(F)cc2nc(S(=O)(=O)Nc3c(Cl)cccc3Cl)nn12,inactive
8,CCCN(CC)CC1COC2(CCC(C(C)(C)C)CC2)O1 (stereo not given),inactive
9,CS(=O)(=O)c1ccc(C(=O)C2C(=O)CCCC2=O)c([N+](=O)[O-])c1,inactive
10,N#Cc1c(Cl)cccc1Cl,inactive
11,CCOP(=S)(OCC)Oc1nc(Cl)n(C(C)C)n1,inactive
12,COP(=O)(OC)O/C(C)=C/C(=O)N(C)C,inactive
13,COc1cc(OC)nc(NC(=O)NS(=O)(=O)c2ncccc2OCC(F)(F)F)n1,inactive
14,CC1(C)CON(Cc2ccccc2Cl)C1=O,inactive
15,CC1(C)C(C=C(Cl)Cl)C1C(=O)OC(C#N)c1cccc(Oc2ccccc2)c1 (stereo not given),inactive
16,COCC(C)N(C(=O)CCl)c1c(C)csc1C (stereo not given),inactive
17,CCC(C)n1c(=O)[nH]c(C)c(Br)c1=O (stereo not given),inactive
18,N#CN=C1SCCN1Cc1ccc(Cl)nc1,inactive
19,CC1(C)C(C(=O)OC(C#N)c2cccc(Oc3ccccc3)c2)C1(C)C (stereo not given),inactive
20,CCNP(=S)(OC)O/C(C)=C/C(=O)OC(C)C (stereo not given),inactive

row,SMILES,outcome
1,COC(=O)NS(=O)(=O)c1ccc(N)cc1,inactive
2,Nc1cnn(-c2ccccc2)c(=O)c1Cl,inactive
3,O=C(O)c1c(Cl)ccc2cc(Cl)cnc12,inactive
4,CCOc1cc(C(C)(C)C)ccc1C1COC(c2c(F)cccc2F)=N1 (stereo not given),inactive
5,Cn1c(-c2ccccc2)cc(-c2ccccc2)[n+]1C,inactive
6,O=c1n(Cl)c(=O)n(Cl)c(=O)n1Cl,inactive
7,COc1ccc(-c2ccccc2)cc1NNC(=O)OC(C)C,inactive
8,CCCCC(C#N)(Cn1cncn1)c1ccc(Cl)cc1 (stereo not given),inactive
9,CNC(=O)N(C)c1nnc(C(C)(C)C)s1,inactive
10,CC(C)N1C(=O)c2ccccc2NS1(=O)=O,inactive
11,CCN(CC)C(=O)C(C)Oc1cccc2ccccc12 (stereo not given),inactive
12,COP(=S)(OC)Oc1ccc([N+](=O)[O-])c(C)c1,inactive
13,COCC(=O)N(c1c(C)cccc1C)C(C)C(=O)OC (stereo not given),inactive
14,CC(C)N1C(=O)N(c2ccccc2)CSC1=NC(C)(C)C,inactive
15,CCSC(=O)N1CCCCCC1,inactive
16,CC(C)=CC1C(C(=O)OCc2coc(Cc3ccccc3)c2)C1(C)C (stereo not given),inactive
17,CCNC(=O)NC(=O)C(C#N)=NOC,inactive
18,CC(C)Oc1cccc(NC(=O)c2ccccc2C(F)(F)F)c1,inactive
19,Nc1c(Cl)c(F)nc(OCC(=O)O)c1Cl,inactive
20,CC(C)Nc1nc(Cl)nc(NC(C)C)n1,inactive

# — PubChem BioAssay (EPA / NIEHS)
